# Results taken from the supplement of paper PMC3334620.
# Over roughly 33,000 sequences, “E-score (-0.5 to 0.5)” has its median near -0.01; the highest 2% begin near 0.26. Many of the other results were omitted from the sample, so the highest values are more common in it than they were.
# Biological target: Ste12 (UniProt P13574)
# Assay: PBM E-score (8-mer binding enrichment) (E-score (-0.5 to 0.5)); higher = stronger / more preferred TF binding
# Details: protein concentration: 200 nM; construct: GST-DNA-binding domain
# Protocol: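 Universal 'all 10-mer' protein binding microarrays (Agilent AMADID 015681) probed with GST-tagged S. cerevisiae TFs (full-length or DBD) made by in vitro transcription/translation (PURExpress), about 100-200 nM. Bound TF was detected with fluorescent anti-GST. Each ungapped 8-mer (which stands for itself and its reverse complement) is scored by the PBM enrichment score (E-score), a modified Wilcoxon-Mann-Whitney statistic from -0.5 to +0.5, computed with the Universal PBM Analysis Suite. Scale: above 0.35 generally sequence-specific binding.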
# UniProt P13574, sequence (P13574 whole entry): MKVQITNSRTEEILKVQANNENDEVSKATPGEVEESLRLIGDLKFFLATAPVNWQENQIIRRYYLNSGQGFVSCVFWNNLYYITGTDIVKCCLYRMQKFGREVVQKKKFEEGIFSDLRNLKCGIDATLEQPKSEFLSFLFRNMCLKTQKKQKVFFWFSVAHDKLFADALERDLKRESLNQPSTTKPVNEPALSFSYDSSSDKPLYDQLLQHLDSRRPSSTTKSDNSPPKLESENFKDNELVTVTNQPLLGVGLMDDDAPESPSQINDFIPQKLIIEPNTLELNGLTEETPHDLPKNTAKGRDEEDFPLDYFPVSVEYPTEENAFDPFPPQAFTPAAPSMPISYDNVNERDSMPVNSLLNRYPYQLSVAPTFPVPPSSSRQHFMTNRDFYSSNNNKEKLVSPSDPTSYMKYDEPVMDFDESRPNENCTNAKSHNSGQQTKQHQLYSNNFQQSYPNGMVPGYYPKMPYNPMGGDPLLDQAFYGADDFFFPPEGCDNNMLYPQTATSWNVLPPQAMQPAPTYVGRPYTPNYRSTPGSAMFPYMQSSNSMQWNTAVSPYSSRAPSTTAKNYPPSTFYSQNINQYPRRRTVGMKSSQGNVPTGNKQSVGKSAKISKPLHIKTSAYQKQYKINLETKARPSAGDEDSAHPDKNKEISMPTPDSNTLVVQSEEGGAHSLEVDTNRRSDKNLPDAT
row,Sequence,PBM E-score
1,GAGATTGA,0.0793
2,ATTCCACA,0.268
3,AAACTGAA,0.268
4,CAAAAATA,0.346
5,GCCAATGA,-0.228
6,AAAATGAC,0.121
7,AAGAGATA,-0.0137
8,CGTGTGAA,0.14
9,ACAGTTGC,-0.0387
10,CGACCGTC,-0.173
11,ATTTTAAG,0.161
12,ACGTTGAT,0.0985
13,AAAGTCGC,0.282
14,CTATGAAA,0.211
15,TCCCCACA,-0.0875
16,AGCTGGGG,-0.136
17,GGAAGGGA,-0.106
18,ACGGAGGC,-0.187
19,CGCCGCCC,0.239
20,ACATCTCA,-0.0976
21,AACCCGCC,0.0991
22,GAGCTTTA,-0.0834
23,ACCCACCC,0.314
24,GCCACCCA,-0.106
25,CCGTTTTC,0.133

row,Sequence,PBM E-score
1,GCGTCTCA,0.166
2,CCACTGAC,-0.126
3,CCAGCTCA,-0.194
4,CGCCCACC,0.139
5,ATGTTGTA,-0.00602
6,CCCTGTTC,-0.243
7,ACTAGAAC,-0.0111
8,AAACGAAA,0.248
9,ACCCATCC,0.00204
10,ACGGGAGC,-0.111
11,CACCACTC,-0.164
12,ACTTTCAG,0.0489
13,GGAATGAA,0.281
14,CGAAACAC,0.348
15,TTATCAAA,0.274
16,CATTTCAA,0.214
17,ACGAAAAC,0.25
18,AACCACTA,-0.00019
19,CTCAAACC,0.0438
20,AATCTCAT,0.165
21,GGATAAAC,0.135
22,GCGTTTCC,0.0828
23,TATAAAAA,0.27
24,AACCAAAA,0.324
25,AGTTATAA,0.133

row,Sequence,PBM E-score
1,ATTGAAAT,0.233
2,CAAAATTA,0.247
3,CAAAAAAC,0.298
4,AGGGCGGA,-0.248
5,CGGCGAGA,-0.167
6,ACATCTTG,-0.151
7,ATTAAGGG,0.0581
8,CCCCTCCA,0.246
9,TATAAACA,0.114
10,GGCTGCTA,-0.037
11,CACTTAAC,-0.121
12,AAAACAAG,0.104
13,AACAAATA,0.341
14,GAAACAAA,0.345
15,CCATCCCC,0.0914
16,CTTTGCAC,-0.0246
17,AACAGCAG,0.0314
18,ATCCCCGC,0.249
19,AACGACCC,-0.126
20,AGAAAAGA,0.297
21,AGTTTCCA,0.212
22,CTTCACAA,-0.0638
23,CATTTATA,0.189
24,ACCGTGCT,-0.08
25,AGGGGCGA,0.165

row,Sequence,PBM E-score
1,CAGGCAAA,0.0381
2,CTCTTAAG,-0.0926
3,ATAAACTA,0.211
4,GTAAAATA,0.131
5,AAAAAATC,0.363
6,CCTGAAAG,-0.179
7,CATTTTCA,0.273
8,CGGTGGAC,-0.157
9,GGCAAGCC,-0.0158
10,GCCCGCCA,-0.0776
11,CTAAATAA,0.0819
12,GCAAGCAC,-0.125
13,CCCCACCA,0.102
14,AACTGAAG,0.158
15,AGGTTTAG,0.0936
16,AGTGCGCC,-0.156
17,ATAGTCAT,-0.141
18,CTGTTTAC,0.0415
19,CACTTAAA,0.287
20,GTCGCGAC,0.389
21,CTTTAATA,0.209
22,AATTTATA,0.274
23,CAAACCTC,-0.105
24,CCGGCCCG,0.00367
25,TAACATAA,0.275

row,Sequence,PBM E-score
1,CTTTTATA,0.0308
2,ATACTCGG,-0.0182
3,ATACGGCG,0.15
4,AAACGGAC,0.149
5,ATGTAAAA,0.349
6,ATAAAAGC,-0.00425
7,GAATTAAA,0.287
8,TCGTTGCA,-0.0015
9,ATCGAAAC,0.324
10,GCGTTACA,0.139
11,ACGCTCTC,-0.122
12,ATCGAGCC,-0.0583
13,GCAATAAC,0.0195
14,AAAAGAAC,0.126
15,CTACCTTA,-0.00289
16,ACGTAAAA,0.161
17,CTGAGTCA,0.0791
18,GAATTCTA,0.107
19,AAAAATTT,0.138
20,GTTATGAA,0.221
21,ACTTGAGA,0.142
22,CCGCCAGG,-0.206
23,TATTAATA,0.336
24,ATGAGGTC,0.0263
25,ATCTGAAA,0.364

row,Sequence,PBM E-score
1,GAAACATC,0.355
2,AAGCTCGT,-0.195
3,ACAATTAA,0.292
4,CGTGTTTC,0.36
5,GTGTACAC,-0.224
6,AATCTTAT,0.0186
7,AAAACGCG,0.285
8,CAAACGTC,0.0704
9,CAATACAC,0.0704
10,TAACATGA,0.098
11,ATTCCACG,-0.0633
12,CCTTTTAC,0.178
13,CAACTTTA,0.161
14,AGCTTGAA,-0.0125
15,ATTGTTTG,0.184
16,TGAATGAA,0.208
17,GTCCAAAA,0.123
18,AAGAAAAA,0.158
19,ATGTTTGA,0.337
20,AGAACAAA,0.312
21,GAGAGTAA,0.142
22,ATAGTCTC,0.132
23,CCGTTTTA,0.304
24,GTATATAC,-0.207
25,ATGAAAAA,0.305

row,Sequence,PBM E-score
1,ATCTATGC,-0.0236
2,CACTGAAC,0.0627
3,AATTAGGA,0.145
4,AATGGGCT,-0.092
5,CCCGGCGG,0.0682
6,AAAGTCCC,-0.0967
7,TCCGACGA,-0.109
8,AAAATTAA,0.134
9,ACCCAAAG,-0.0486
10,ATGTCTTA,0.134
11,GCGTAACA,-0.0008
12,GGTAACCA,-0.12
13,CTGATACC,0.0308
14,GCTTATCC,0.0792
15,CTTGTTTA,0.0423
16,ATAAAGTC,0.167
17,AGAAGCAA,0.153
18,CCTATAGA,0.00311
19,CGCTTCGA,-0.0748
20,ATTAAATG,0.19
21,ACATAAAA,0.17
22,ACCTACCT,0.0101
